{"source": "PubChem BioAssay AID504660", "about": "(National Center for Advancing Translational Sciences (NCATS), 2011)", "note": "Screen size: about 360,000 compounds; about 3,700 (1%) were called active. No stated cut-off is given here; in the data, active means activation above about 30%; inactive means the rest. Only a selection was taken, and actives are over-represented in it overall."}
{"molecular_target": "D(1A) dopamine receptor (Homo sapiens) (UniProt P21728)", "sequence (P21728 whole entry, looked up)": "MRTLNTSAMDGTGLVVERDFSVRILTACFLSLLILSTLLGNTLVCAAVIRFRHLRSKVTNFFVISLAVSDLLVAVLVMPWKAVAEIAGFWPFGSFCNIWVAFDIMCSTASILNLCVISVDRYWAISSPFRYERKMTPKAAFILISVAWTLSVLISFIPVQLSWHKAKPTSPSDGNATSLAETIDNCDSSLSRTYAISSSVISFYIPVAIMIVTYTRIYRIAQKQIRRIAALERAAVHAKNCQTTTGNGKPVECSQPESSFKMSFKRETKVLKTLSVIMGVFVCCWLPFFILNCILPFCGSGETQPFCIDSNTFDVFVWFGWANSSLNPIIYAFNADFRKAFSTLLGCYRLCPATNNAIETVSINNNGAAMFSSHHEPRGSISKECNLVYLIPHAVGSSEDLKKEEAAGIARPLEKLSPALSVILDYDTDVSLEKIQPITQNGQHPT", "experiment": "Allosteric Agonists of the Human D1 Dopamine Receptor: qHTS; further: 0% is about no effect", "details": "HEK293 T-REx D1 cells, calcium flux, agonist mode; at 2 µM; hits give high values", "source_text": "NIH Chemical Genomics Center [NCGC] NIH Molecular Libraries Probe Centers Network [MLPCN] MLPCN Grant: NS064831-01 Assay Submitter (PI): David Sibley Dopamine receptors (DARs) are involved in the etiology and/or therapy of a number of neuropsychiatric and endocrine disorders. For instance, all receptor-based antiparkinsonian drugs work via stimulating the D1 DAR subtype whereas all FDA-approved antipsychotic agents are antagonists of this receptor. […] There are three different types of allosteric modulators that we are seeking, two of which will stimulate or augment receptor signaling, allosteric agonists and potentiators, while the third, allosteric antagonists, will attenuate receptor signaling. The present primary screening assay measures compound agonism by tracking calcium flux in a […], inducible Hek293 Trex D1 cell line.\nFreshly passaged cells are plated in 1536 well black, clear bottom plates at a density of 4000 cells/well in 3 ul of complete media containing 1x tetracycline inducer. After an overnight incubation at […] in 5% CO2, cells are loaded with 2 ul of the no wash Calcium Assay Kit (ABD Bioquest) and incubated at room temperature for 30 to 90 minutes. Agonist read: A 10 cycle (1 second/cycle) baseline measurement is taken and then the FDSS online 1536 pintool delivers 23 nl of compound library (as well as dopamine controls) to the plate. The plate is measured for kinetically at 1 cycle/sec for 180 seconds and is considered to be the agonist portion of the assay (eg, compounds which activate a positive calcium response during this portion are flagged as potential agonists). Following the 180 second read, 1 ul of either an EC20 (positive modulation assay) or EC80 (negative modulation assay) is delivered by an onboard pipette head. Measurements are taken kinetically for an additional 180 seconds."}
{"smiles": "CC(C)c1ccc(O)c(CN2CCN(c3ccccc3)CC2)c1", "activation": "93% (active)"}
{"smiles": "Cc1cccc(Cn2cccc(C(=O)Nc3ccc4c(c3)OCCO4)c2=O)c1", "activation": "5.25% (inactive)"}
{"smiles": "O=C(c1cc2nc(-c3ccccc3)cc(-c3ccccc3)n2n1)N1CCC2(CC1)OCCO2", "activation": "1.75% (inactive)"}
{"smiles": "COc1ccc(CNCCc2c[nH]c3ccccc23)cc1OC", "activation": "12.6% (inactive)"}
{"smiles": "COc1ccccc1N1CCN(C(CNC(=O)Oc2ccccc2)c2cccnc2)CC1", "note": "(stereo not given)", "activation": "0.177% (inactive)"}
{"smiles": "COc1ccc(Br)cc1CNCCc1cccc(Cl)c1", "activation": "34.4% (active)"}
{"smiles": "CCCCCCCCCCCCn1ccc(=N)cc1", "activation": "52.6% (active)"}
{"smiles": "Cc1cc2ccccn2c1C(C[N+](=O)[O-])c1c(F)cccc1Cl", "note": "(stereo not given)", "activation": "0.11% (inactive)"}
{"smiles": "COc1ccc(N=Cc2c(O)n(C)c(=O)[nH]c2=O)cc1", "activation": "2.19% (inactive)"}
{"smiles": "CC(=O)c1c(O)n(C2CCCCCC2)c(=O)[nH]c1=O", "activation": "2.24% (inactive)"}
{"smiles": "COC(=O)C(c1ccccc1)N1CCCCCC1", "note": "(stereo not given)", "activation": "40% (active)"}
{"smiles": "Cc1ccc(-n2c(/C=C/c3cccc(C(F)(F)F)c3)nc3ccccc3c2=O)cc1", "activation": "-0.792% (inactive)"}
{"smiles": "COc1ccc(CN2CCN(c3ccccc3F)CC2)c(OC)c1", "activation": "4.33% (inactive)"}
{"smiles": "CCN1CCN(Cc2cc(OC)c3c(c2)OCO3)CC1", "activation": "3.83% (inactive)"}
{"smiles": "NC(=O)Nc1cccc(C(F)(F)F)c1", "activation": "1.22% (inactive)"}
{"smiles": "Cc1ccc(NC(=O)N(Cc2ccc3c(c2)OCO3)C2CCN(Cc3ccccc3)CC2)cc1F", "activation": "9.83% (inactive)"}
{"smiles": "NCC(O)c1ccc(O)cc1", "note": "(stereo not given)", "activation": "0.942% (inactive)"}
{"smiles": "CN(C)c1nc(N(C)C)nc(N(C#N)CCCl)n1", "activation": "1.85% (inactive)"}
{"smiles": "CCCCC(=O)N/N=C/c1c(O)n(CC)c(=S)n(CC)c1=O", "activation": "71.8% (active)"}
{"smiles": "CCCCC(=O)N/N=C/c1c(O)n(-c2ccccc2)c(=O)[nH]c1=O", "activation": "-0.172% (inactive)"}
{"smiles": "COc1ccc(-c2nn(CCC#N)cc2C(=O)O)cc1", "activation": "2.02% (inactive)"}
{"smiles": "CCN1C(=O)C(=Cc2c(C)n(CC(=O)NCC3CCCO3)c3ccccc23)C(=O)N(CC)C1=S", "note": "(stereo not given)", "activation": "8.52% (inactive)"}
{"smiles": "O=C1C2(Cl)C3(Cl)C4(Cl)C(Cl)(Cl)C5(Cl)C3(Cl)C1(Cl)C5(Cl)C24Cl", "note": "(stereo not given)", "activation": "99.6% (active)"}
{"smiles": "COC(=O)N1C(c2ccccc2)C1c1ccccc1", "note": "(stereo not given)", "activation": "6.43% (inactive)"}
{"smiles": "CCN(CC)c1ccc([N+](=O)[O-])c2cccnc12", "activation": "6.86% (inactive)"}
{"smiles": "CC(Cc1ccccc1)NCCC(c1ccccc1)c1ccccc1", "note": "(stereo not given)", "activation": "19.9% (inactive)"}
{"smiles": "COc1ccc(CNCCc2ccc3c(c2)OCO3)c(OC)c1OC", "activation": "11.4% (inactive)"}
{"smiles": "COc1ccc(C(=O)C2CN(C)CC2C(=O)c2ccc(OC)cc2)cc1", "note": "(stereo not given)", "activation": "4.65% (inactive)"}
{"smiles": "CCCCC(=O)N/N=C/c1c(O)n(CCC2=CCCCC2)c(=O)[nH]c1=O", "activation": "2.44% (inactive)"}
{"smiles": "Oc1cc2c(cc1CN1CCN(c3ccccc3)CC1)OCO2", "activation": "2.23% (inactive)"}
